# Data reported in PubChem BioAssay AID1403 (National Center for Advancing Translational Sciences (NCATS), 2008).
# Inconclusive results are not listed. Calls of active or inactive are those of the source. Calls come from the whole dose curve; as a rule, active = well fitted curve in the direction sought with a large enough effect in the signal ratio; inconclusive = small, poorly fitted or top-dose-only effect, or a change in a side signal; inactive = no such curve, though single readings can be large or run the other way; the % refers to the signal ratio.
# Molecular target: Follicle-stimulating hormone receptor (Homo sapiens) (UniProt P23945)
# Assay: Counterscreen for Agonists of Thyroid Stimulating Hormone Receptor: HTRF Activity in a Follicle Stimulating Hormone Receptor Cell Line
# Excerpt: NIH Chemical Genomics Center [NCGC] NIH Molecular Libraries Screening Centers Network [MLSCN] MLSCN Grant: 1 X01 MH080680-01 PI Name: Dr. Marvin Gershengorn, NIH NCGC Assay Overview: Confirmation of Thyroid Stimulating Hormone Receptor Agonists TSH is an alpha/beta heterodimeric glycoprotein hormone secreted from the anterior pituitary gland which belongs to the glycoprotein hormone family. The actions of TSH are mediated by a seven-transmembrane receptor, which upon TSH binding couples preferentially to the G-alpha (s) protein (Gs), resulting in activation of adenylate cyclase and increase in cyclic adenosine 3', 5' monophosphate (cAMP). The TSH receptor (THSR) is mainly expressed in thyroid follicular cells and regulates their growth and function. […] In order to confirm specificity of the compounds to the TSHR, a confirmatory assay was conducted on a similar family member, the Follicle Stimulating Hormone (FSH) receptor, transfected into a HEK 293 cell line, using an orthogonal detection technology to measure cAMP stimulation: antibody-based Homogeneous Time Resolved Fluorescence (HTRF).
# NCGC Assay Protocol Summary: Homogeneous Time Resolved Fluorescence (HTRF) cAMP Assay. […] Plates were measured using the Envision plate reader (PerkinElmer, Boston, MA) with excitation at 330 nm and emissions of 615 nm and 660 nm. […]
row,Compound,outcome
1,C=CCN1C(=O)C2(C(C(=O)OC)=C(N)Oc3c2c(=O)oc2ccccc32)c2ccccc21 (configuration not stated),inactive
2,CCOC(=O)C1=C(N)Oc2c(c(=O)oc3ccccc23)C12C(=O)N(C)c1ccccc12 (configuration not stated),inactive
